Gal4-VP16 FLuc: VP16 counterscreen qHTS for inhibitors of ROR gamma transcriptional activity; Drosophila S2 Gal4-VP16 UAS-luciferase, luminescence, 20 h; Potency, µM (highest dose often 53.6 µM), hits mostly inhibitors; 3.5% of 310,000 active; AID 2546, 2010;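 also: Gal4-VP16 expression switched on by copper sulfate through the metallothionein promoter; nearly all actives have a fitted effect of over 50% in size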
TDP1 cell CPT: qHTS for Inhibitors of human tyrosyl-DNA phosphodiesterase 1 (TDP1): qHTS in cells in presence of CPT. chicken DT40 Tdp1-/-;hTDP1 cells + 20 nM CPT, ATP luminescence, 48 h. Potency, µM (highest dose often 46.2 µM), most hits filed as inhibitors. 12% of 420,000 active. AID 686979, 2013; also: nearly all actives have a fitted effect of over 55% in size
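Chicken DT40 Tdp1-/- cells stably complemented with human TDP1 were seeded at 400 cells/well in medium containing 20 nM camptothecin, exposed to pin-transferred compounds, and grown at 37 °C for at least 48 hr. Viability was read as ATP luminescence.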
DT40 TDP1 no CPT: qHTS for Inhibitors of human tyrosyl-DNA phosphodiesterase 1 (TDP1): qHTS in cells in absence of CPT; DT40 Tdp1-/- hTDP1 cells, no CPT, ATP luminescence, 48 h; Potency, µM (highest dose often 46.2 µM), most hits filed as inhibitors; 15% of 420,000 active; also: nearly all actives have a fitted effect of over 55% in size
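Stably hTDP1-transfected Tdp1-null chicken DT40 cells were treated with library compounds minus camptothecin and grown for at least 48 hr at 37 °C, after which cellular ATP was quantified by luminescence.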
TDP1 block: qHTS Assay for Inhibitors of Tyrosyl-DNA Phosphodiesterase (TDP1) | Tyrosyl-DNA phosphodiesterase 1 (Homo sapiens), Q9NUW8 | recombinant TDP1, AlphaScreen DNA substrate cleavage | Potency, µM (doses to about 130 µM), most hits filed as inhibitors | 0.28% of 350,000 active | AID 485290, 2010; also: nearly all actives have a fitted effect of over 40% in size
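Compounds were preincubated with Tdp1 (1 nM final) for 15 min at room temperature before substrate (15 nM final) started a 5 min reaction; beads (10 ug/ml final) were then added for 10 min before AlphaScreen detection.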
RORg inh: qHTS for inhibitors of ROR gamma transcriptional activity; AID 2551, 2010; Nuclear receptor ROR-gamma (Mus musculus), P51450; Drosophila S2 Gal4-RORgamma UAS-luciferase reporter, 20 h; Potency, µM (top dose mostly 53.6 µM), most hits filed as inhibitors; 5.4% of 310,000 active; also: nearly all actives have a fitted effect of over 60% in size
Target sequence (P51450 whole entry, looked up, the tested form may be a part): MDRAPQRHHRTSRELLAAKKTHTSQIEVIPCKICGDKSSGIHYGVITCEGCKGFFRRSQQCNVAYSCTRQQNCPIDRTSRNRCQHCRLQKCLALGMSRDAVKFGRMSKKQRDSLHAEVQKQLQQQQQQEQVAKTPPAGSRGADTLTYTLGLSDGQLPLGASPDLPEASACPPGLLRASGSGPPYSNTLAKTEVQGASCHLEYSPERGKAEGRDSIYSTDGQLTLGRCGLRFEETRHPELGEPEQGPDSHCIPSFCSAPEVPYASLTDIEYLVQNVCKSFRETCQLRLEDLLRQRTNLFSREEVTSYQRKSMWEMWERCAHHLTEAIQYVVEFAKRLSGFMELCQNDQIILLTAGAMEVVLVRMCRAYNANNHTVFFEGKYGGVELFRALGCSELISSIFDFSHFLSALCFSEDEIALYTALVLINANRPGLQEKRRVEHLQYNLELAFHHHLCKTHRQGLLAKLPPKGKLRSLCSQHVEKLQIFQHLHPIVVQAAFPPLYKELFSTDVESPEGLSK
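Drosophila S2 cells stably expressing Gal4-DBD/mouse RORγ fusion under metallothionein promoter plus UAS-luciferase; compound 1 h, then 700 uM CuSO4 induction for 20 h at ambient temperature; inhibition read as reduced luminescence.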
Numbers stand for hits; i = inactive; ? = inconclusive; nt = not tested or not shown; [ ] = dose if it differs, or a comment. A selection: hits, their analogues and other compounds. The true share with any hit is near 19%. Calls follow the shape of the dose curve; as a rule, active = well fitted curve in the direction sought with a large enough effect; inconclusive = small, poorly fitted or top-dose-only effect, or another doubt; inactive = no such curve, though single readings can be large; an effect the other way counts as inactive or inconclusive.

SMILES	Gal4-VP16 FLuc	TDP1 cell CPT	DT40 TDP1 no CPT	TDP1 block	RORg inh
S=C(NCCSCc1ccccc1Cl)Nc1ccccc1	4µM	?	?	i	2.8µM
COc1cccc(NC(=O)c2sc3nc(N4CCOCC4)c4c(c3c2N)CC(C)(C)OC4)c1	nt	5.8µM	6.5µM	i	nt
COc1ccc(C(=O)Nc2nc(-c3cccs3)cs2)cc1	i	?	?	i	i
Nc1[nH]c(N=NC(=O)c2ccccc2)c2ccccc12	?	i	i	i	8.9µM
NS(=O)(=O)c1ccc(CCNC(=O)CNS(=O)(=O)c2cccc(Br)c2)cc1	?	?	?	i	i
CSCCC(NC(=O)c1ccccc1)C(=O)NCc1ccc(S(N)(=O)=O)cc1 (stereo not given)	i	i	i	nt	i
O=C(CN1CCN(S(=O)(=O)N2CCCCC2)CC1)Nc1ccc(Cl)c(Cl)c1	?	?	23µM	nt	?
CCOC(=O)C1=CCN(S(=O)(=O)c2ccccc2Cl)C1c1ccc(C)cc1 (stereo not given)	nt	26µM	18µM	nt	nt
c1ccc(CNc2ncnc3nc[nH]c23)nc1	i	i	i	i	i
Cc1ccccc1NC(=S)NNc1ncc(C(F)(F)F)cc1Cl	i	i	i	i	i
Cc1ccc(S(=O)(=O)N(CC(=O)Nc2ccc(F)cc2F)Cc2ccc(F)cc2)cc1	nt	18µM	21µM	i	nt
Cc1ccc(N(CC(=O)Nc2ccc(OC(F)(F)F)cc2)S(=O)(=O)c2c(C)noc2C)cc1	nt	21µM	18µM	i	nt
CCc1cccc(NC(=O)C2CCCN(c3ncnc4onc(-c5ccc(F)cc5)c34)C2)c1 (stereo not given)	nt	13µM	10.3µM	i	nt
C/C(=N\Nc1cccc2cccnc12)c1ccc(N)cc1	i	i	i	i	i
COC(=O)CCCn1nc(NC(=O)COc2ccc(F)cc2)cc1C	i	i	i	i[0.0935 µM]	i
CC(C)NCC(O)COC1C2CC3CC(C2)CC1C3 (stereo not given)	i	i	i	i	i
CN(C)S(=O)(=O)c1cccc(NC(=O)CSc2nnnn2-c2ccccc2)c1	i	15µM	23µM	i	i
O=S(Cc1ccc(Br)cc1)Cc1nnc(SCc2c(F)cccc2Cl)n1-c1ccccc1 (stereo not given)	i	14.6µM	9.2µM	i	?
Cc1ccc(C(=O)Nc2nc(-c3nnn(-c4cccc(Cl)c4C)c3C)ns2)cc1C	nt	26µM	18µM	i	nt
CCOc1ccc(C(=O)NCCc2sc(-c3ccc(C)cc3)nc2C)cc1	nt	23.1µM	?	i	nt
CCOC(=O)c1c(NC(=O)COc2ccccc2F)sc2c1CC(C)(C)NC2(C)C	nt	9.2µM	13µM	nt	nt
O=C(COC(=O)/C=C/c1cn(-c2ccccc2)nc1-c1ccc2c(c1)OCCO2)NC1CCS(=O)(=O)C1 (stereo not given)	i	?	20.6µM	nt	?
c1ccc2c(-c3cc(C4CCNCC4)[nH]n3)cccc2c1	i	20.6µM	?	i	i
COc1cccc(-c2nn3c(=O)cc(CN4CCN(C(=O)/C=C/c5ccccc5)CC4)nc3s2)c1	nt	?	?	i	nt
CC(=O)Nc1ccc(C(=O)NC2CCCC2)cc1	i	i	i	i	i
SMILES	Gal4-VP16 FLuc	TDP1 cell CPT	DT40 TDP1 no CPT	TDP1 block	RORg inh
CCCCc1nnc(NC(=O)C(C)Sc2nc(C)cc(=O)[nH]2)s1 (stereo not given)	i	i	i	i	i
CCCCN1C(N)=NC[C@@H]1C(C)O (stereo not given in full)	nt	i	i	nt	nt
O=c1oc(-c2cccs2)nc2ccc(Cl)cc12	i	i	i	i	i
CS(=O)(=O)Nc1cccc(C2=NN(S(=O)(=O)c3ccccc3)C(c3ccco3)C2)c1 (stereo not given)	i	?	i	i	?
CCCCn1c(SCC(=O)NC2CCS(=O)(=O)C2)nc2cc(S(N)(=O)=O)ccc21 (stereo not given)	i	i	i	i	i
CCOC(=O)c1ccc(N2C(=O)CC(N3CCN(C/C=C/c4ccccc4)CC3)C2=O)cc1 (stereo not given)	i	i	i	i	i
N#CC(C#N)=C1c2cc(S(N)(=O)=O)ccc2-c2ccc(S(N)(=O)=O)cc21	i	16µM	21µM	i	i
COc1cc(NC(=O)CSc2ccc(-c3sc(-c4ccccc4)nc3C)nn2)cc(OC)c1	nt	i	16.4µM	i	nt

Source: PubChem (National Center for Advancing Translational Sciences (NCATS))
